Values joined by “and” are separate entries in the source; they are usually repeats but may differ in a detail not shown here. Equal entries are not always repeated. About 83,000 compounds went through this panel and 20% of them were active in at least one assay; those are over-represented in the sample as a whole.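 Each cell line was grown in a 96-well plate and treated with one concentration of compound for 48 hours. Values below 10 were considered active.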 Active and inactive are the calls of the source.
Key:
Assay in all cases: NCI-60 one-dose screen, 48 h (100 = growth as untreated, 0 = no growth, -100 = all killed)
NCI/ADR-RES ovarian = tested on: NCI/ADR-RES ovarian
T-47D breast = tested on: T-47D breast
BT-549 breast = tested on: BT-549 breast
MDA-MB-435 melanoma = tested on: MDA-MB-435 melanoma
SW-620 colon = tested on: SW-620 colon
MCF7 breast = tested on: MCF7 breast
HCT-116 colon = tested on: HCT-116 colon
HCC-2998 colon = tested on: HCC-2998 colon
KM12 colon = tested on: KM12 colon

Measured: growth

CN1C2CCC1[C@@H](COC(=O)c1ccccc1)[C@@H](O)C2 (some centres not stated)
inactive: NCI/ADR-RES ovarian; 10 µM unless noted 110% | T-47D breast; 10 µM unless noted 124% | BT-549 breast; 10 µM unless noted 143% | MDA-MB-435 melanoma; 10 µM unless noted 121% | SW-620 colon; 10 µM unless noted 111% | MCF7 breast; 10 µM unless noted 97.3% | HCT-116 colon; 10 µM unless noted 101% | HCC-2998 colon; 10 µM unless noted 105% | KM12 colon; 10 µM unless noted 103%

C[C@H](O)CCC(=O)c1ccoc1
inactive: NCI/ADR-RES ovarian; 10 µM unless noted 102% | T-47D breast; 10 µM unless noted 108% | BT-549 breast; 10 µM unless noted 118% | MDA-MB-435 melanoma; 10 µM unless noted 112% | SW-620 colon; 10 µM unless noted 105% | MCF7 breast; 10 µM unless noted 98.6% | HCT-116 colon; 10 µM unless noted 106% | HCC-2998 colon; 10 µM unless noted 102% | KM12 colon; 10 µM unless noted 104%

COc1cc(-c2ccc(N)c(OC)c2)ccc1N
inactive: NCI/ADR-RES ovarian; 10 µM unless noted 105% | T-47D breast; 10 µM unless noted 96.4% | BT-549 breast; 10 µM unless noted 95.6% | MDA-MB-435 melanoma; 10 µM unless noted 107% | SW-620 colon; 10 µM unless noted 100% | MCF7 breast; 10 µM unless noted 99.8% | HCT-116 colon; 10 µM unless noted 112% | HCC-2998 colon; 10 µM unless noted 124% | KM12 colon; 10 µM unless noted 101%

ClC1OC(Cl)(Cl)C(Cl)(Cl)OC1(Cl)Cl (configuration not stated)
inactive: NCI/ADR-RES ovarian; 10 µM unless noted 102% | T-47D breast; 10 µM unless noted 91.4% | BT-549 breast; 10 µM unless noted 84.4% | MDA-MB-435 melanoma; 10 µM unless noted 101% | SW-620 colon; 10 µM unless noted 115% | MCF7 breast; 10 µM unless noted 76.9% | HCT-116 colon; 10 µM unless noted 89.4% | HCC-2998 colon; 10 µM unless noted 112% | KM12 colon; 10 µM unless noted 104%

O=[P+](O)c1cccnc1
inactive: NCI/ADR-RES ovarian; 10 µM unless noted 102% | T-47D breast; 10 µM unless noted 88.2% | BT-549 breast; 10 µM unless noted 116% | MDA-MB-435 melanoma; 10 µM unless noted 107% | SW-620 colon; 10 µM unless noted 107% | MCF7 breast; 10 µM unless noted 102% | HCT-116 colon; 10 µM unless noted 102% | HCC-2998 colon; 10 µM unless noted 115% | KM12 colon; 10 µM unless noted 101%

CNC(=O)O/N=C(\SC)C(=O)N(C)C
inactive: NCI/ADR-RES ovarian; 10 µM unless noted 96.4% | T-47D breast; 10 µM unless noted 97.1% | BT-549 breast; 10 µM unless noted 101% | MDA-MB-435 melanoma; 10 µM unless noted 116% | SW-620 colon; 10 µM unless noted 106% | MCF7 breast; 10 µM unless noted 103% | HCT-116 colon; 10 µM unless noted 105% | HCC-2998 colon; 10 µM unless noted 77.4% | KM12 colon; 10 µM unless noted 102%

C[C@]12CC[C@H]3[C@@H](C[C@@H]4SC(Nc5cccc(F)c5)=N[C@@]45CC(=O)CC[C@]35C)[C@@H]1CCC2=O
inactive: NCI/ADR-RES ovarian; 10 µM unless noted 55.4% | MDA-MB-435 melanoma; 10 µM unless noted 35.9% | HCC-2998 colon; 10 µM unless noted 75.5% | KM12 colon; 10 µM unless noted 38.7%
active: T-47D breast; 10 µM unless noted -0.755% | BT-549 breast; 10 µM unless noted -8.61% | SW-620 colon; 10 µM unless noted 4.62% | MCF7 breast; 10 µM unless noted 4.46% | HCT-116 colon; 10 µM unless noted -68.8%

CCOC(=O)c1cncn1C(C)c1ccccc1 (configuration not stated)
inactive: NCI/ADR-RES ovarian; 10 µM unless noted 109% | T-47D breast; 10 µM unless noted 105% | BT-549 breast; 10 µM unless noted 100% | MDA-MB-435 melanoma; 10 µM unless noted 108% | SW-620 colon; 10 µM unless noted 115% | MCF7 breast; 10 µM unless noted 114% | HCT-116 colon; 10 µM unless noted 106% | HCC-2998 colon; 10 µM unless noted 118% | KM12 colon; 10 µM unless noted 104%

CC1=C([Te]c2ccccc2)C(=O)c2ccccc2C1=O
active: NCI/ADR-RES ovarian; 10 µM unless noted -23.1% | T-47D breast; 10 µM unless noted -51.9% | BT-549 breast; 10 µM unless noted -30.7% | MDA-MB-435 melanoma; 10 µM unless noted -3.36% | SW-620 colon; 10 µM unless noted -88.2% | MCF7 breast; 10 µM unless noted -77.3% | HCT-116 colon; 10 µM unless noted -40.5% | HCC-2998 colon; 10 µM unless noted -66.4% | KM12 colon; 10 µM unless noted -60.7%

C=C[Se]CC(=O)/C=C/c1ccccc1
inactive: NCI/ADR-RES ovarian; 10 µM unless noted 87.9% | T-47D breast; 10 µM unless noted 82.3% | BT-549 breast; 10 µM unless noted 108% | MDA-MB-435 melanoma; 10 µM unless noted 83.7% | SW-620 colon; 10 µM unless noted 87.9% | MCF7 breast; 10 µM unless noted 87.2% | HCT-116 colon; 10 µM unless noted 56.1% | HCC-2998 colon; 10 µM unless noted 85.4% | KM12 colon; 10 µM unless noted 26.6%

CC(=O)OCC1OC([S-])C(OC(C)=O)C(OC(C)=O)C1OC(C)=O.[Au+].c1ccc(CN2[CH-]N(Cc3ccccc3)C(c3ccccc3)=C2c2ccccc2)cc1
active: T-47D breast; 4.75 µM -20.3% | T-47D breast; 10 µM -52.1% | BT-549 breast; 4.75 µM 7.95% | MDA-MB-435 melanoma; 4.75 µM 4.71% | SW-620 colon; 4.75 µM -33% | SW-620 colon; 10 µM -17.6% | MCF7 breast; 4.75 µM 0.0903% | MCF7 breast; 10 µM -66.1% | HCT-116 colon; 4.75 µM -5.84% | HCT-116 colon; 10 µM -16.6% | HCC-2998 colon; 10 µM -62.8% | KM12 colon; 4.75 µM 6.84%
inactive: NCI/ADR-RES ovarian; 4.75 µM 53.3% | NCI/ADR-RES ovarian; 10 µM 66.5% | BT-549 breast; 10 µM 12.6% | MDA-MB-435 melanoma; 10 µM 29.4% | HCC-2998 colon; 4.75 µM 16.7% | KM12 colon; 10 µM 38%

CCCC1CCCCC12C(=O)NC(=O)NC2=O (configuration not stated)
inactive: NCI/ADR-RES ovarian; 10 µM unless noted 99.6% and 104% | T-47D breast; 10 µM unless noted 93.2% and 87.8% | BT-549 breast; 10 µM unless noted 112% and 98.9% | MDA-MB-435 melanoma; 10 µM unless noted 99.1% and 108% | SW-620 colon; 10 µM unless noted 94.9% and 106% | MCF7 breast; 10 µM unless noted 98.6% and 99.9% | HCT-116 colon; 10 µM unless noted 109% and 94.4% | HCC-2998 colon; 10 µM unless noted 103% and 96.6% | KM12 colon; 10 µM unless noted 98.1% and 107%
